# HT1080 IDH1KD tx – kills HT-1080 cells with IDH1 knockdown; Potency, µM (series often up to 46.1 µM), without a hit: top-dose activity, negative = toxicity, usual class: cytotoxic; HT-1080 IDH1 knockdown viability, ATP luminescence, 48 h; AID 686971; 360,000 compounds, 2% hits;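 also: potency is read from the fitted curve at half-maximal effect; 0% = DMSO wells and -100% = cell-free medium wells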
#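 Viability of IDH1-knockdown HT-1080 fibrosarcoma cells was assessed by CellTiter-Glo after 48 h at 37 °C with titrated compound; concentration-effect curves were classified by fit quality and response size.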
# TDP1 cell CPT – growth inhibition of DT40 Tdp1-/-;hTDP1 cells with camptothecin (screen for TDP1 inhibitors); chicken DT40 Tdp1-/-;hTDP1 cells + 20 nM CPT, ATP luminescence, 48 h; Potency, µM (series often up to 46.2 µM), inactives show at the highest dose activity change, negative = growth inhibition, usual class: inhibitors; 420,000 compounds, 12% hits; also: potency is read from the fitted curve at half-maximal effect; nearly all actives have a fitted effect of over 55% in size
#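 Chicken DT40 Tdp1-/- cells complemented with human TDP1, 400 cells/well, exposed to compounds plus 20 nM camptothecin for at least 48 h at 37 C; viability read as ATP content by CellTiter-Glo luminescence.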
# TDP1 cell noCPT – qHTS for Inhibitors of human tyrosyl-DNA phosphodiesterase 1 (TDP1): qHTS in cells in absence of CPT. DT40 Tdp1-/- hTDP1 cells, no CPT, ATP luminescence, 48 h. Potency, µM (doses to about 46.2 µM), for inactives: at the highest dose activity change, negative = growth inhibition, most hits filed as inhibitors. 420,000 compounds, 15% hits; also: potency is read from the fitted curve at half-maximal effect; nearly all actives have a fitted effect of over 55% in size
#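 DT40 Tdp1-/-;hTDP1 cells, no CPT (DMSO vehicle only), 400 cells/well; compounds pin-transferred; ≥48 hr, 37 °C; CellTiter-Glo 30 min RT dark, luminescence read.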
# IL1B secr inh – inflammasome signaling inhibition, IL-1 beta readout; activity change, % at 57.5 µM; THP-1 LPS/ATP IL-1B secretion, AlphaLISA, 16 h; active compounds read low; 360,000 compounds, 4.7% hits; AID 743279; in the data active = activity change below about -50%; inconclusive = mostly about -30% to -49%
#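 THP-1 cells pretreated 1 hr with compounds (up to 57.5 uM final), then stimulated with LPS (250 ng/mL final) plus ATP (1.25 mM final); secreted IL-1B measured by AlphaLISA after 16 hr, decreased signal indicating inhibition.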
# HT1080NT lethal – kills 2HG-producing HT-1080-NT fibrosarcoma cells; HT-1080-NT fibrosarcoma viability, CellTiter-Glo ATP luminescence, 48 h; AID 686970; 360,000 compounds, 1.6% hits; Potency, µM (series often up to 46.1 µM), without a hit: top-dose activity, negative = less viability, most hits filed as cytotoxic;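 also: NT is the 2HG producing partner of a matched IDH1 knockdown line; potency is read from the fitted curve at half-maximal effect; 0% = DMSO-treated cells and -100% = media-only wells without cells; nearly all actives have a fitted effect of over 55% in size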
#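 Viability of the 2HG-overproducing fibrosarcoma line after 48 hours of compound exposure at 37 degrees C was determined by luminescence with CellTiter-Glo, and concentration-effect curves were then fitted and categorized.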
# * marks the source's active call; other numbers are inactive results; ? = inconclusive; . = not tested or not shown. Compounds with a hit are over-represented: about 19% of the library has one in this group of screens. Unless noted, calls follow the shape of the dose curve; as a rule, active = well fitted curve in the direction sought with a large enough effect; inconclusive = small, poorly fitted or top-dose-only effect, or another doubt; inactive = no such curve, though single readings can be large; an effect the other way counts as inactive or inconclusive. Unless noted, % is scaled to controls: 0 for no effect and ±100 for the full control effect.
SMILES,HT1080 IDH1KD tx,TDP1 cell CPT,TDP1 cell noCPT,IL1B secr inh,HT1080NT lethal
CC(C)CN1CCC(=O)N([C@H](COc2ccccc2)c2ccccc2)CC1,0%,?,22µM*,-8,-1%
COc1ccc(C2/C=C\CN3CCC[C@H]3C(=O)N2Cc2ccc(F)cc2)cc1 (some centres undefined),6%,?,23µM*,-20,6%
O=C(CN1CCCCC1)NC(=O)NC1CCCC1,26%,0%,2%,19,8%
Cc1nc2sc3c(c2c2nnc(SCC(=O)NCc4ccco4)n12)CCCC3,0%,-25%,?,29,-1%
O=CNc1cc(-c2ccc(C(=O)NC3CC3)cc2)cn2c(-c3ccccc3)cnc12,5.8µM*,10µM*,7.3µM*,?,6.5µM*
O=C(O)c1ccc(Nc2nc(-c3ccccc3)c3ccccc3n2)cc1,-17%,16%,-4%,0,-12%
NCCCC[C@H]1CN=C(N)N1CCc1cccc2ccccc12,0%,1%,-25%,-14,-3%
COc1ccc(CCNCc2ccccc2N2CCCC2)cc1,-29%,18µM*,?,?,?
CCN(C[C@H]1N[C@@](Cc2ccccc2)(C(=O)OC)[C@H]2C(=O)N(C)C(=O)[C@@H]12)C(=O)COC,-1%,-14%,12%,0,2%
N#Cc1c(N)c(C#N)c(-c2ccc3c(c2)OCO3)c2c1CCCC2,6%,3%,-24%,21,9%
COc1ccc(CS(=O)(=O)CC(C)(O)c2ccccc2Cl)cc1 (centres undefined),2%,-16%,?,?,1%
Brc1ccc(-c2csc(N3CCc4ccccc4C3)n2)cc1,0%,-18%,-29%,59,-4%
CCc1ccc(NC2=CC(=O)CC(C)(C)C2)cc1,-2%,-5%,-13%,-56*,12%
C[C@H](CO)N1C[C@H](C)[C@@H](CN(C)C(=O)Nc2ccc3c(c2)OCO3)Oc2c(NC(=O)C3CCCCC3)cccc2C1=O,1%,-7%,-10%,-4,-1%
O=C1/C(=C/c2cccs2)N=C(c2cccs2)N1Nc1ccccc1,-18%,-18%,-17%,-70*,-14%
COc1ccc(/C=N/NC(=S)NCCc2ccccc2)cc1,-6%,18µM*,26µM*,24,-15%
CCOC(=O)c1ccc(N2CC(O)=C(c3nc4ccccc4c(=O)[nH]3)C2=N)cc1,6%,?,10µM*,-8,24%
COc1ccc(NC(=O)c2cc(C)no2)cc1,1%,-3%,8%,?,-1%
CC1Sc2ccc(C(=O)N(CCc3ccccc3)Cc3ccccc3)cc2NC1=O (centres undefined),?,21µM*,?,-25,-29%
O=C(Nc1ccc(S(=O)(=O)N2CCCCC2)cc1)c1ccc(CN2CCOCC2)cc1,.,18µM*,23µM*,-30,.
CNc1nc(NC#N)nc(SC)n1,0%,21µM*,?,15,0%
O=C(CSc1ccc(Cl)cc1)NNC(=O)c1ccco1,16%,-2%,10%,8,22%
COc1ccc(CC(=O)NNC(=O)COc2ccc(Br)cc2C)cc1OC,0%,-19%,-29%,-14,-2%
COc1ccc(-c2nc3cnc(N4CCNCC4)nc3n(-c3ccccc3)c2=O)cc1,.,21µM*,15µM*,.,.
CCc1ccc(C2=NN(c3ccc(S(N)(=O)=O)cc3)C(c3ccc(F)cc3)C2)cc1 (centres undefined),?,18µM*,?,-87*,?
SMILES,HT1080 IDH1KD tx,TDP1 cell CPT,TDP1 cell noCPT,IL1B secr inh,HT1080NT lethal
CCCCCCCC[n+]1c(C)n(-c2ccccc2)c2ccc(NC(C)=O)cc21,-30%,0.41µM*,0.82µM*,-103*,-17%
COc1ccc(C2NC(=S)N3C(c4ccc(OC)c(OC)c4)NC(=S)N23)cc1OC (centres undefined),.,0.006µM*,0.0094µM*,.,.
O=C(CN(c1ccccc1)S(=O)(=O)c1ccccc1)NCCSc1ccccn1,-4%,1%,-3%,45,1%
COc1ccc(CN(CCC(c2ccc(F)cc2)C2CCOC(C)(C)C2)C(=O)c2ccco2)cc1 (centres undefined),26µM*,21µM*,16µM*,-103*,?
CC(C(=O)N1c2ccc(F)cc2CCC1C)N1C(=O)c2ccccc2C1=O (centres undefined),13%,-21%,-12%,21,2%
COc1ccc(C2/C=C\CN(C(=O)c3ccccc3)CC(=O)N2Cc2ccc(F)cc2)cc1 (centres undefined),1%,-27%,?,3,16%
Cc1ccc(-c2cnc(C3CC3)o2)cc1S(=O)(=O)Nc1cccc(C#N)c1,.,5.8µM*,5.8µM*,.,.
CCOc1ccccc1C(=O)Nc1ccc2nc(N(CC)CC)cc(C)c2c1,.,21µM*,21µM*,.,.
CCOC(=O)N1CCC(NC(=O)C2CCCN(Cc3nc(-c4cccc(Cl)c4)oc3C)C2)CC1 (centres undefined),-8%,0.82µM*,0.73µM*,58,-1%
O=C1S/C(=C/c2ccc(N3CCOCC3)o2)C(=O)N1Cc1ccc(F)cc1,9%,?,?,-22,14%
CCCN(CCC)S(=O)(=O)c1ccc(C(=O)N2CCn3c4c(c5cc(C)ccc53)CCCC42)cc1 (centres undefined),.,16µM*,?,.,.
COc1ccccc1NC(=O)CC(=O)CSc1nnc(-c2ccc(C)cc2)n1-c1ccccc1,1%,2%,-13%,1,6%
